Measured values: PubChem BioAssay (Tox21)
Records with an inconclusive call do not appear. Calls of active or inactive are those of the source. Unless noted, calls come from the whole dose curve; as a rule, active = well fitted curve in the direction sought with a large enough effect in the repeat runs; inconclusive = weak or mixed curves; inactive = no such curve, though single readings can be large; an effect the other way counts as inactive or inconclusive.

Legend:
[1] = qHTS assay to identify small molecule antagonists of the retinoid acid receptor (RAR) signaling pathway - cell viability counter screen (AID 1159551); note: nearly all actives have a fitted effect of over 35% in size
How it was run: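 Retinol-stimulated (1 uM final) C3RL4 cells, compound 6 h, 37 C; readout CellTiter-Glo luminescence (ATP) after 30 min RT incubation.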

[2] = qHTS assay to identify small molecule antagonists of the retinoic acid receptor (RAR) signaling pathway (AID 1159552; note: nearly all actives have a fitted effect of over 50% in size)
How it was run: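 Readout: luciferase luminescence, 30 min post-reagent at RT. Setup: C3RL4 RARE reporter cells, compounds plus retinol 1 uM final, 6 hr incubation at 37 C and 5% CO2.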

[3] = qHTS assay to identify small molecule agonists of the retinoic acid receptor (RAR) signaling pathway (AID 1159553)
How it was run: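 Reporter readout comes from luciferase under RARE control in C3RL4 cells; compound exposure lasts 6 hr at 37 C in 5% CO2, and luminescence is recorded following a 30 min room-temperature incubation with reagent.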

[4] = qHTS assay to identify small molecule antagonists of the estrogen related receptor (ERR) signaling pathway from Tox21 library - cell viability counter screen (AID 1224834); note: nearly all actives have a fitted effect of over 30% in size
How it was run: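 After 17.5 h of compound exposure at 37 C, ERR cells are incubated with CellTiter-Fluor for 30 min and fluorescence intensity serves as the viability measure.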

[5] = biological target: Luciferin 4-monooxygenase (Photinus pyralis) (UniProt P08659); assay: qHTS assay to identify small molecule inhibitors of firefly luciferase (AID 1224835); note: nearly all actives have a fitted effect of over 25% in size
Luciferin 4-monooxygenase (Photinus pyralis), sequence (P08659 whole entry, looked up): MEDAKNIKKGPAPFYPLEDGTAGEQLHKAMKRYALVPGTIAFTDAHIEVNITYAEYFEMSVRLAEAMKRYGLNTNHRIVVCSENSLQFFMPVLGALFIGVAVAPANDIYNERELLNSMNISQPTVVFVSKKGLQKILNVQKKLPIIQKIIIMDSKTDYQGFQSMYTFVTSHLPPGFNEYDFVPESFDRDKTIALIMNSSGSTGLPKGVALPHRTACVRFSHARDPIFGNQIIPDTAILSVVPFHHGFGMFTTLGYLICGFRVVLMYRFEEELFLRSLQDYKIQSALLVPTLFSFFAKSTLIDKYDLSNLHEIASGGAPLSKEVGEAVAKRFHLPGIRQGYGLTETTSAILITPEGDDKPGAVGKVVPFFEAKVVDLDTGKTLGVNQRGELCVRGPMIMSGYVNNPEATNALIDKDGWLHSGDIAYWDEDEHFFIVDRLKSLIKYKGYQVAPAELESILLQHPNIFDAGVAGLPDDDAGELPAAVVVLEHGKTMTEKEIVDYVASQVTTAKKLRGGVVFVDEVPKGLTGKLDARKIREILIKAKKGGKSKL
How it was run: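 Biochemical qHTS: compounds run as interplate titrations against purified firefly enzyme, with D-luciferin and ATP each at its KM concentration. Light output recorded by CCD imaging.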

[6] = qHTS assay to identify small molecule agonists of the constitutive androstane receptor (CAR) signaling pathway - cell viability counter screen (AID 1224836); note: nearly all actives have a fitted effect of over 45% in size
How it was run: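 Compound titrations (15 concentrations) went onto HepG2-CYP2B6-hCAR cells 4 h after seeding, alongside PK11195 at a final 0.75 uM; a 23 h, 37 C/5% CO2 incubation preceded CellTiter-Fluor viability measurement.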

[7] = qHTS assay to identify small molecule antagonists of the constitutive androstane receptor (CAR) signaling pathway - cell viability counter screen (AID 1224837); note: nearly all actives have a fitted effect of over 45% in size
How it was run: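 Counter screen run in HepG2-CYP2B6-hCAR cells: 4 hr settle, compound titration (15 concentrations) with 50 nM CITCO, 23 hr at 37 C/5% CO2, CellTiter-Fluor fluorescence.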

[8] = biological target: Nuclear receptor subfamily 1 group I member 3 (Homo sapiens) (UniProt Q14994); assay: qHTS assay to identify small molecule antagonists of the constitutive androstane receptor (CAR) signaling pathway (AID 1224838);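 note: HepG2 cells stably expressing hCAR with CYP2B6 luciferase reporter stimulated by CITCO; nearly all actives have a fitted effect of over 40% in size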
Nuclear receptor subfamily 1 group I member 3 (Homo sapiens), sequence (Q14994 whole entry, looked up): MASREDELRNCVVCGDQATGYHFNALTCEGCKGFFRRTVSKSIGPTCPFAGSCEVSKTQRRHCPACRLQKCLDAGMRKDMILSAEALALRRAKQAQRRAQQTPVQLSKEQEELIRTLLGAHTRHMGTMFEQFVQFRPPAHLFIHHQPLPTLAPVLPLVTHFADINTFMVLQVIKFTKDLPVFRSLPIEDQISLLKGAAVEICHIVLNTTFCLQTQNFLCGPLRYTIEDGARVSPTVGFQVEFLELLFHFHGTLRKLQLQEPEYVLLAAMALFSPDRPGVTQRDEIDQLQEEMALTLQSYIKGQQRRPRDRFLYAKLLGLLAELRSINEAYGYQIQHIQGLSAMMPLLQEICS
How it was run: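 Cell line: HepG2 double-stable for hCAR and CYP2B6-2.2kb reporter. Agonist: CITCO, 50 nM final. Compounds: 15 concentrations, 24 h, 37 C. Detection: ONE-Glo luminescence.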

[9] = biological target: Nuclear receptor subfamily 1 group I member 3 (Homo sapiens) (UniProt Q14994); assay: qHTS assay to identify small molecule agonists of the constitutive androstane receptor (CAR) signaling pathway (AID 1224839);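 note: HepG2 cells stably carrying human CAR and a CYP2B6 luciferase reporter; nearly all actives have a fitted effect of over 15% in size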
How it was run: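 In this screen, CAR-driven CYP2B6 promoter activity is measured by luminescence in HepG2-CYP2B6-hCAR cells after 24 h with test compounds and 0.75 uM PK11195 (final concentration).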

[10] = qHTS assay to identify small molecule antagonists of the estrogen related receptor signaling pathway with the pleiotropic PPARgamma coactivator (PGC) from Tox21 10K library - cell viability counter screen (AID 1224840; active = well fitted cell-killing curve with a large enough effect in the repeat runs, not every such curve was filed as active; note: nearly all actives have a fitted effect of over 40% in size)
How it was run: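 Following seeding of 2,000 PGC/ERR cells/well and 6 hours' incubation, test compounds were delivered in DMSO. The plates then sat 17.5 hours at 37 C before a fluorogenic live-cell protease reagent (CellTiter-Fluor) was read after 30 min.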

[11] = biological target: Thyrotropin receptor (Homo sapiens) (UniProt P16473); assay: qHTS assay to identify small molecule agonists of the thyroid stimulating hormone receptor (TSHR) signaling pathway (AID 1224843; calls by dose curve; note: nearly all actives have a fitted effect of over 45% in size)
Thyrotropin receptor (Homo sapiens), sequence (P16473 whole entry, looked up): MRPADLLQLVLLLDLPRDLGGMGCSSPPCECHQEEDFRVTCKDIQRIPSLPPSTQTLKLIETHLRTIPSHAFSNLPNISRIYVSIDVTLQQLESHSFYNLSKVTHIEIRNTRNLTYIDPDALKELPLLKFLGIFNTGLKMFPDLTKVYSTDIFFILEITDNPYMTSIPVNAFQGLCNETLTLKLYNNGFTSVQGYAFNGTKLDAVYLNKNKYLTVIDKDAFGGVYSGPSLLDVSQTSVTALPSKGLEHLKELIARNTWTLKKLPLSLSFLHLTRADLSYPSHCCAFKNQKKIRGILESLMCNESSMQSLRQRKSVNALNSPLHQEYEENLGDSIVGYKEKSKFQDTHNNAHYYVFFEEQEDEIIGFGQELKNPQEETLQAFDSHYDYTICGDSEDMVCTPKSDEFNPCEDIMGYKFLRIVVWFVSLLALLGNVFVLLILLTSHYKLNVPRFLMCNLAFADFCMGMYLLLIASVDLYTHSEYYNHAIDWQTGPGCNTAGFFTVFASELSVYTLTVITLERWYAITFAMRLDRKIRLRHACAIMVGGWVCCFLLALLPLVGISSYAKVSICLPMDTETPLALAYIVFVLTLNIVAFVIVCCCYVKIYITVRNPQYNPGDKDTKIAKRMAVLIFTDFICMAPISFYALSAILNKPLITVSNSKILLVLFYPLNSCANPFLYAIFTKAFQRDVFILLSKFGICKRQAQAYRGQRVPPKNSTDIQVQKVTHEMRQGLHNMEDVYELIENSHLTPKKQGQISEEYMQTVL
How it was run: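 TSHR-HEK293 cells in agonist mode, 30 min room-temperature step, then cAMP measured by competitive HTRF (cAMP-d2 with anti-cAMP cryptate) after 1 h at room temperature. Tested at 15 concentrations in triplicate.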

[12] = qHTS assay to identify small molecule agonists of the hypoxia (HIF-1) signaling pathway - cell viability counter screen (AID 1224844; calls by dose curve; note: nearly all actives have a fitted effect of over 50% in size)
How it was run: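 Cells (HRE-bla ME-180, 2,000 per well) sat 5 hrs at 37C, got compound for 17 hrs, were read for CCF4-AM FRET, and were finally lysed with CellTiter-Glo for a 30 min room-temperature luminescence read.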

[13] = qHTS assay to identify small molecule agonists of H2AX (AID 1224845; active = well fitted activation curve with a large enough effect in the signal ratio in the repeat runs, not every such curve was filed as active; the % refers to the signal ratio)
How it was run: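 Wild-type CHO-K1 cells, plated overnight, exposed 3hr at 37C to 15 concentrations (0.76% DMSO final). Lysed, then HTRF anti-pH2AX (S139) cryptate and anti-H2AX-d2 antibodies, 24 hr room temperature; 665/620 nm emission read.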

[14] = qHTS assay to identify small molecule agonists of the hypoxia (HIF-1) signaling pathway (AID 1224846; active = well fitted activation curve with a large enough effect in the signal ratio in the repeat runs, not every such curve was filed as active; the % refers to the signal ratio)
How it was run: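 A low-serum medium (0.5% dialyzed FBS) holding 2,000 HRE-bla ME-180 cells per well is preincubated for 5 hrs, dosed with compounds by pintool, and kept a further 17 hrs at 37C, 5% CO2 before CCF4-AM FRET detection of beta-lactamase.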

[15] = qHTS assay to identify small molecule agonists of H2AX - cell viability counter screen (AID 1224847; calls by dose curve; note: top concentration of the series differs between compounds; nearly all actives have a fitted effect of over 30% in size)
How it was run: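 Read-out: CellTiter-Glo luminescence, 30 min RT. Cells: wild-type CHO-K1, 1000/well, 10% FBS, plated overnight at 37C. Treatment: 15 concentrations, 3 hr, 37C, 0.76% DMSO.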

[16] = qHTS assay to identify small molecule antagonists of the estrogen related receptor signaling pathway with the pleiotropic PPARgamma coactivator (PGC) from Tox21 10K library (AID 1224841; call rule not given here; note: actives are mostly falling curves and most rising ones were filed inactive; nearly all actives have a fitted effect of over 50% in size)
How it was run: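 qHTS antagonist format: PGC/ERR cells, 2k/well, compound in DMSO by pin transfer after 6 h attachment, 18 h treatment at 37 C, One-Glo luminescence read at 30 min.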

[17] = qHTS assay to identify small molecule agonists of the estrogen related receptor signaling pathway with the pleiotropic PPARgamma coactivator (PGC) from Tox21 10K library (AID 1224842); note: nearly all actives have a fitted effect of over 15% in size
How it was run: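 PGC/ERR reporter cell line, 2,000 cells per well, incubated 6 h at 37 C before 23 nL compound in DMSO was added. After 18 h at 37 C, One-Glo luminescence read following 30 min at room temperature.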

[18] = qHTS assay to identify small molecule antagonists of the estrogen related receptor (ERR) signaling pathway from Tox21 library (AID 1224848); note: nearly all actives have a fitted effect of over 50% in size
How it was run: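 ERR reporter cell line (from NTP) seeded 2,000 cells/well, rested 6 h at 37 C/5% CO2, then pin-dosed with compounds in DMSO. After 18 h at 37 C, ONE-Glo added; luminescence read after 30 min at room temperature.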

[19] = qHTS assay to identify small molecule agonists of the estrogen related receptor (ERR) signaling pathway from Tox21 library (AID 1224849; calls by dose curve; note: nearly all actives have a fitted effect of over 15% in size); settings: ERR reporter cell line, ONE-Glo luciferase, 18 h; at 92.4 µM (top of the series) unless noted
How it was run: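 Screening used an NTP-provided ERR luciferase cell line. Compounds in DMSO were added 6 h after seeding and left 18 h at 37 C before a 30 min ONE-Glo step and luminescence reading.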

[20] = qHTS RealTime-Glo MT Cell Viability Assay in HepG2 cells - 24 hour (AID 1224867); note: nearly all actives have a fitted effect of over 50% in size
How it was run: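 Real-time, nonlytic viability: 600 HepG2 cells/well mixed with NanoLuc enzyme plus prosubstrate; 5 h settle, compound (DMSO) added by pintool; luminescence monitored over 40 h at 37 C.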
% is set by controls: 0 for no effect and ±100 for the full control effect.

COc1cc(C(=O)NC2CCCNC2)cc(OC)c1OC (configuration not stated)
inactive: outcome [1] | outcome [2] | Potency [3] | outcome [4] | Potency [5] | outcome [6] | outcome [7] | outcome [8] | Potency [9] | outcome [10] | Potency [11] | outcome [12] | outcome [13] | outcome [14] | outcome [15]

C[n+]1ccccc1/C=N/O
inactive: outcome [1] | outcome [2] | Potency [3] | outcome [4] | Potency [5] | outcome [6] | outcome [7] | outcome [8] | Potency [9] | outcome [10] | Potency [16] | Potency [17] | Potency [11] | outcome [12] | outcome [13] | outcome [15] | outcome [18] | activity change, positive = activation [19] 0.0992% [at 42.5 µM] | outcome [20]

CCN(CC)CC
inactive: outcome [1] | outcome [2] | Potency [3] | outcome [4] | Potency [5] | outcome [6] | outcome [7] | outcome [8] | Potency [9] | outcome [10] | Potency [11] | outcome [12] | outcome [13] | outcome [14] | outcome [15] | outcome [20]

CN(C)c1ccncc1
inactive: outcome [1] | outcome [2] | Potency [3] | outcome [4] | Potency [5] | outcome [6] | outcome [7] | outcome [8] | Potency [9] | outcome [10] | Potency [11] | outcome [12] | outcome [13] | outcome [14] | outcome [15] | outcome [18] | activity change, positive = activation [19] -2.4% | outcome [20]

C[C@H]1COc2c(C3(N)CC3)c(F)cc3c(=O)c(C(=O)O)cn1c23
inactive: outcome [1] | outcome [2] | Potency [3] | outcome [4] | Potency [5] | outcome [6] | outcome [7] | outcome [8] | Potency [9] | outcome [10] | Potency [11] | outcome [12] | outcome [13] | outcome [14] | outcome [15] | outcome [20]

NCC1CCC(C(=O)Oc2ccc(CCC(=O)O)cc2)CC1 (configuration not stated)
inactive: outcome [1] | outcome [2] | Potency [3] | outcome [4] | Potency [5] | outcome [6] | outcome [7] | outcome [8] | Potency [9] | outcome [10] | Potency [11] | outcome [12] | outcome [13] | outcome [14] | outcome [15] | outcome [20]

CNC(C)=O
inactive: outcome [1] | outcome [2] | Potency [3] | outcome [4] | Potency [5] | outcome [6] | outcome [7] | outcome [8] | Potency [9] | outcome [10] | Potency [11] | outcome [12] | outcome [13] | outcome [14] | outcome [15] | outcome [20]

CC(=O)OC/C=C(/C)CCC=C(C)C
inactive: outcome [1] | outcome [2] | Potency [3] | outcome [4] | Potency [5] | outcome [6] | outcome [7] | outcome [8] | Potency [9] | outcome [10] | Potency [11] | outcome [12] | outcome [13] | outcome [14] | outcome [15] | outcome [20]
